# Records with an inconclusive call do not appear. Where a call stands in place of a potency, no number is given. Calls of active or inactive are those of the source. Calls follow the shape of the full dose curve.
# Test: Nuclear factor erythroid 2-related factor 2/antioxidant responsive element (Nrf2/ARE) small molecule agonists: luciferase reporter gene qHTS assay in human keratinocytes (AID 1919969); also: nearly all actives have a fitted effect of over 35% in size
# Potency is read from the fitted curve at half-maximal effect.
row,SMILES,Potency
1,CCc1ccc(C2CCNCC2)cc1,inactive
2,CN(C)CCc1c[nH]c2ccc(O)cc12,67 µM (active)
3,CC(Cc1ccccc1)NCCCCl (stereo not given),inactive
4,ClC1=C(Cl)C2(Cl)C(CBr)CC1(Cl)C2(Cl)Cl (stereo not given),inactive
5,c1ccc2c(c1)OCC(C1=NCCN1)O2 (stereo not given),23.7 µM (active)

# — PubChem BioAssay (Tox21)
